In PubChem BioAssay AID1224903 (Bradner/Qi Labs at DFCI, 2016):
Values joined by “and” are separate entries in the source; they are usually repeats but may differ in a detail not shown here. Equal values may be shown once. Screen size: about 66,000 compounds; about 720 (1.1%) were called active. No stated cut-off is given here; in the data, active means normalised signal below about 0.5; inactive means the rest, inconclusive results apart. For the sample, actives were picked, then their nearest neighbours and some compounds at random.

biological target: Chromobox protein homolog 7 (Homo sapiens) (UniProt O95931); assay: blockers of CBX7 binding to H3K27me3 peptide – biochemical, AlphaScreen, primary screen (AID 1224903); settings: AlphaScreen His6-CBX7 / biotin-H3K27me3 peptide binding, stronger effect = lower value; z-score: measured here: z-score of CBX7 signal
Sequence (O95931 whole entry, looked up): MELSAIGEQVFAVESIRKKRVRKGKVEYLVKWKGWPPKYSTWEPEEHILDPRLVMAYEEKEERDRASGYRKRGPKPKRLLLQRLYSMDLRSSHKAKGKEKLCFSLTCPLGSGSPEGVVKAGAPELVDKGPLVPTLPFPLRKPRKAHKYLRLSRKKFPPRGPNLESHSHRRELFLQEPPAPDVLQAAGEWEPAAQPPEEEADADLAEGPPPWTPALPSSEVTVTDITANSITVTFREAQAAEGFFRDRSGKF

SMILES | normalised signal (fraction of DMSO) | z-score
CCN(C(=O)Cc1nc(N)n[nH]1)C1(C(=O)Nc2ccc(C)cc2)CCCCC1 | 0.791 (inactive) | -3.79
O=C(CSCc1cnn(-c2ccccc2)c1-n1cccc1)NC1CC1 | 0.986 (inactive) | -0.615
COc1ccc(-c2nc(-c3ccc(F)cc3)c(-c3ccc(F)cc3)[nH]2)cc1OC | 0.322 (active) | -13.4
CC(=O)Oc1ccc(C2CC(=O)Nc3cc4c(cc32)OCO4)cc1 (centres undefined) | 0.988 (inactive) | -0.494
COc1ccc(-n2ccnc2SCC(=O)Nc2ccc(C)cc2)cc1 | 0.62 (inactive) | -0.504
Cc1cccc(CCNC(=O)CN2CCN(Cc3ccc(F)cc3Cl)C2=O)c1 | 1.02 (inactive) | 0.228
COc1ccc2[nH]c(C)c(CCNS(=O)(=O)c3ccc(Cl)c(OC)c3)c2c1 | 0.845 (inactive) | -0.316
COc1ccc(Cl)cc1C1CC(=O)Nc2cc3c(cc21)OCO3 (centres undefined) | 1.03 (inactive) | 0.351
Cc1cccc(C)c1NC(=O)C1(N(CCc2c[nH]c3ccccc23)C(=O)c2ccccc2F)CCCCC1 | 0.792 (inactive) | -3.78
COc1ccccc1NC(=O)c1c(NCc2ccncc2)sc2c1CCCC2 | 0.583 (inactive) | -5.84
COc1ccccc1NC(=O)Cn1ccc2ccccc2c1=O | 0.981 (inactive) | -0.168
O=C(O)c1ccc(Nc2nc(-c3ccccc3)c3cc(Br)ccc3n2)cc1 | 1.05 (inactive) | 2.04
COc1ccc(Cn2c(=O)c3cccnc3n(Cc3ccc(C)cc3)c2=O)cc1 | 1.11 (inactive) | 1.94
Cc1ccc(C(=O)CN2C3=NCCN3c3ccccc32)cc1 | 0.994 (inactive) | -0.186
COc1ccc(-c2noc(CCC(=O)NCc3cccc(OC)c3)n2)cc1 | 0.872 (inactive) | -1.96
O=C(Nc1ccccc1Cl)N1CCCCC1c1cccnc1 (centres undefined) | 0.995 (inactive) | -0.051
CCOc1ccc(CNC(=O)C(C)N2C(=O)COc3ccc(C)cc32)cc1 (centres undefined) | 0.421 (active) | -10.5
COc1ccccc1Nc1nc(-c2ccc(Br)cc2)cs1 | 0.904 (inactive) and 0.953 (inactive) | -2.04 and -0.747
Cc1ccc(CNC(=O)c2c(-c3ccccc3)noc2C)cc1 | 1.03 (inactive) | 0.952
Cc1ccc(C(C)C)c(OCc2nnc(NC(=O)c3ccc(Br)cc3)s2)c1 | 1.06 (inactive) | 0.262
COc1ccc(OC)c(-c2nnc(SCC(=O)Nc3cc(C)on3)o2)c1 | 0.264 (active) | -15.1
CCCCN(C)S(=O)(=O)c1ccc(C(=O)Nc2nnc(C)o2)cc1 | 0.00344 (active) | -1.32
CCOC(=O)c1cnc2c(C)cc(C)cc2c1Nc1ccccc1CC | 1.15 (inactive) | 1.45
Cc1ccc2[nH]c(C)c(CCNS(=O)(=O)c3ccc(C)c(C)c3C)c2c1 | 0.951 (inactive) | -0.467
Cc1cccc(N(C)C(=O)C(NS(=O)(=O)c2ccc3c(c2)CCC(=O)N3)c2ccccc2)c1 (centres undefined) | 1.06 (inactive) | 0.379
CCOc1ccc(-n2ccnc2SCC(=O)Nc2cccc(Cl)c2)cc1 | 0.445 (active) | -0.736

SMILES | normalised signal (fraction of DMSO) | z-score
Cc1ccc(Cl)cc1N1CCN(C(=O)Cn2ncc3c2-c2ccccc2OC3)CC1 | 0.728 (inactive) | -7.81
CCN(C(=O)Cc1nc(N)n[nH]1)C1(C(=O)Nc2ccccc2)CCCCC1 | 0.201 (active) | -14.5
CCCCOc1ccc(C(=O)N(Cc2ccc(OC)cc2)C2CCS(=O)(=O)C2)cc1 (centres undefined) | 0.91 (inactive) | -0.0894
Cc1ccc(-n2c(Cc3cccn3C)nnc2SCC(=O)Nc2ccc(C)c(Cl)c2)cc1 | 0.926 (inactive) | -1.77
COCCN(CCOC)S(=O)(=O)c1ccc(C(=O)Nc2nnc(-c3cccs3)o2)cc1 | 0.698 (inactive) | -6.83
O=C(CN1C(=O)COc2ccccc21)NCCN1CCc2ccccc2C1 | 1.06 (inactive) | 1.85
Cc1cc(Nc2ccc(C)c(C)c2)n2ncnc2n1 | 1.04 (inactive) | 0.609
CN(CCCNC(=O)c1cc(-c2ccncc2)nc2ccccc12)C1CCCCC1 | 1.17 (inactive) | 1.9
CCOc1ccc(-n2ccnc2SCC(=O)Nc2ccccc2F)cc1 | 0.617 (inactive) | -0.508
COc1cc(-c2nc(-c3ccccc3)c(-c3ccccc3)[nH]2)ccc1OCC(=O)O | 0.774 (inactive) | -0.891
COC(CNC(=O)c1csc2c1CCCCC2)OC | 0.834 (inactive) | -2.13
CC1CCCCN1S(=O)(=O)c1ccc(C(=O)Nc2nnc(-c3cccs3)o2)cc1 (centres undefined) | 0.92 (inactive) | -1.8
O=C1C2C3C=CC(C4CC34)C2C(=O)N1Cc1cccnc1 (centres undefined) | 0.934 (inactive) | -1.18
CC1CCC(NC(=O)C2c3ccccc3C(=O)N2Cc2ccc3c(c2)OCO3)CC1 (centres undefined) | 1.04 (inactive) | 0.918
O=C(Nc1ccc2c(c1)OCO2)c1cnc2ccccn2c1=O | 0.987 (inactive) | -0.351
CC1(C)C=c2c(nnc3ncnn23)=C(O)C1 | 0.00873 (active) | -15.7
CCOC(=O)c1cccc(NC(=O)Cn2nc(Cc3ccncc3)c3ccccc3c2=O)c1 | 0.996 (inactive) | -0.0743
CCc1cc(C)cc(OCC(O)Cn2cnc3ccccc32)c1 (centres undefined) | 0.88 (inactive) | -3.02
Cc1cc(NCC(C)c2ccccc2)n2ncnc2n1 (centres undefined) | 1.03 (inactive) | 0.546
Cc1ccc(-c2nc3c(C)cccn3c2Nc2ccc3c(c2)OCCO3)cc1 | 0.63 (inactive) | -13.9
O=C(Nc1ccc(-c2nc3ccccc3o2)c(O)c1)c1cccc(F)c1 | 1.11 (inactive) | 2.16
CCN(CCCNC(=O)c1c[nH]c2ccc(S(=O)(=O)N(CC)CC)cc2c1=O)c1cccc(C)c1 | 0.423 (active) | -6.22
COc1ccc(OC)c(S(=O)(=O)NCCc2c(C)[nH]c3ccc(C)cc23)c1 | 0.427 (active) | -0.571
CCCCNC(=O)CN1C(=O)COc2ccccc21 | 0.475 (active) | -4.69
Cc1sc2ncnc(NCC3(c4ccccc4)CCCC3)c2c1C | 1.08 (inactive) | 1.89
CC1(C)CC(=O)c2cc(OCC(=O)NCCCN3CCCC3)ccc2O1 | 0.509 (inactive) | -9.7
